The source of these data is the supplement of paper PMC6555819.

One experiment deals with PPARg:RXRa 30nM:10nM, anti-RXR (NR concentration 30 nM, RXRa partner concentration 10 nM). The experiment in a line: PBM binding z-score (relative to random genomic background probes); higher = stronger binding; sequences stand for … in GC…GCGATTGACAGCGTAGAATGAAGG
The essentials: (§1)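 Scanned fluorescence from custom Agilent 4×180K protein-binding microarrays was regression-normalized. Binding z-scores use random background probes as reference. Ligand-free nuclear receptor dimers were incubated on the arrays for 1 h and detected with antibodies against each partner (one per run).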
The sequence GATACAGGGTCAGCTAGAGGCCTGAGTATGGAAA registered a PBM binding z-score of 0.545.
The sequence CTCGAAAGGTCGTGCTCAGGTGAGCATACCAAAC showed a PBM binding z-score of 1.02.
Consider CGTCCAAGGTCAAAGGTCAGTGAGGAGATGACGG, for which the PBM binding z-score was 8.09.
As to GATGCTAGGTCAACTGATGGTCAGCTAAAGCTCG, the PBM binding z-score was found to be 0.474.
For the sequence AGATTGAGGTTATTAAGATCAGGGAATTGCGGTC, the PBM binding z-score worked out at 0.461.
CGTCCAAGGCCAATGCTAGGTCAGTGAAAGCATT: the PBM binding z-score was -1.33.
On to GAAACAGGGTCAAGGCCAGAGTACGCGTATTGAT, for which the PBM binding z-score is 3.1.
In turn, CCGCCTAGGTCAGGGCCAGTATAGGAGGAACGTT displayed a PBM binding z-score of -0.497.
The sequence CCGAGTAGGTTAGGGGGCATTCAGGCAACGGTGA registered a PBM binding z-score of 5.18.
With ACTCGGAGGACAACGGTCAGAGCTACGCCAGTGA, the PBM binding z-score was -0.439.
As for CGTCAAAGTTCAACTAAGGTAACGTACAGCACGC, the PBM binding z-score is 2.85.
Sequence GCGACTGGGGCATCAGCAGGTTACAATAACTTAA gave a PBM binding z-score of -0.192.
Sequence TCTCGGAAGACACGAAAGGTCAGAGCTCGACATC yielded a PBM binding z-score of 3.29.
Same read-out and setting: next, TCGAGAAGGTTAGTCGGGGCATTCAGCCAACATA: 1.72; AGAATGAGGTTATACGTAGATCAGGGAGGAAAGT: 0.848.
Sequence ATATGTAGGTTATCGGGCCATTCAGTTTGCGCAT came in with a PBM binding z-score of 1.98.
Turning to TATACAGGGTAAAAGGCCAGAGTACGAATGTCGA, the PBM binding z-score was 2.26.
In turn, CCTGCTAGGTAAATGGTCAGCTAAAGCAGCTCGC came in with a PBM binding z-score of 0.189.
On the same count and under the same terms, next, TCTAATTGGTCAAAGGTCACACACTCGAAATGCG: 10.1.
TCATATAGGTTAATGCTAGGTGAAAGTCCGATCT: the PBM binding z-score came to 3.79.
Sequence TAGCCTAGGTCAGATCGGCCCAGTATACGCTATA gave a PBM binding z-score of -0.286.
In turn, CAAACTAGGTAACAGAGGTCAAAGTCCGTGCGTA came in with a PBM binding z-score of 3.97.
In the case of CCTTACGGGTCACTGACAGGTTACAGCATTTGGA, the PBM binding z-score was 1.49.
CCAGACAGGTGAAAAGTAACTCAGTCTGGTACGC: the PBM binding z-score turned out to be 0.369.
The same measure, in the same setting: next, ATCTCTAGGTAACCAAGATCAGTGAATGCCGAAC: 0.161.
Same read-out and setting: next, CCTACTGAGCCAAAGGTCATTGATTCCAATGCTC: 7.32; GCGACTGGGGCATCAGAAGGTTACCATAACTTAA: -0.0101.
In the case of ATCTATAGGTAACCAAGTTCAGTGAATGCCGAAC, the PBM binding z-score is 0.142.
As for CCAGACAGGTGAGAAGGCAACTCAGCCTCGATTA, the PBM binding z-score was -0.21.
Same read-out and setting: next, CCAGTCAGGTGAGAAGGTAACTCAGCCTCGATTA: -0.0852; TCGACTAGGTTAGTCGGGGCATTCAGCCAACATA: 1.49; CGTCCAAGTTCAACTAAGGTAACGTAAAGCACGC: 0.189.
Same read-out and setting: next, AATACAGGGGCACTAGGCCAGAGTAGGTACGAAT: 0.512; CCTGCTAGGTCATGGACAGCTAATCTACAGTATG: 0.906.
Sequence GCTAGTTGGGCAGTAAAAGGTCACACACCGGTCG registered a PBM binding z-score of 1.65.
The same measure, in the same setting: with TCAGACGGGTGAAGGTAACTCAGGTACGCAGTCG the figure was 2.83; with ATCTCTAGGTACGACTCAGTTCAGTGAAGAACGC, 0.235.
GCGACTGGGGCATAGCAGGTTACCATAAGGTTGG gave a PBM binding z-score of -0.371.
Same read-out and setting: with CGTCAAAGTTCAACTAAGGTAACGTAAAGCACGC the figure was 2.32.
TCAGACAGGTGAACGTAACTCAGGTACGCAGTCG displayed a PBM binding z-score of 3.66.

The next experiment has as its system PPARg:RXRa 90nM:30nM, anti-RXR (NR concentration 90 nM, RXRa partner concentration 30 nM). Described as above. Summed up:
as §1
GATACAGGGTCAGCTAGAGGCCTGAGTATGGAAA returned a PBM binding z-score of 1.56.
Still for that read-out and setting: with CTCGAAAGGTCGTGCTCAGGTGAGCATACCAAAC the figure was 2.96; with CGTCCAAGGTCAAAGGTCAGTGAGGAGATGACGG, 9.57; with GATGCTAGGTCAACTGATGGTCAGCTAAAGCTCG, 1.77.
As to AGATTGAGGTTATTAAGATCAGGGAATTGCGGTC, the PBM binding z-score was determined as 1.17.
Same read-out and setting: next, CGTCCAAGGCCAATGCTAGGTCAGTGAAAGCATT: -0.866; GAAACAGGGTCAAGGCCAGAGTACGCGTATTGAT: 5.15.
Same read-out and setting: next, CCGCCTAGGTCAGGGCCAGTATAGGAGGAACGTT: -0.0982; CCGAGTAGGTTAGGGGGCATTCAGGCAACGGTGA: 7.46; ACTCGGAGGACAACGGTCAGAGCTACGCCAGTGA: 0.354.
Regarding CGTCAAAGTTCAACTAAGGTAACGTACAGCACGC, the PBM binding z-score is 4.59.
Regarding GCGACTGGGGCATCAGCAGGTTACAATAACTTAA, the PBM binding z-score amounted to 0.171.
Consider TCTCGGAAGACACGAAAGGTCAGAGCTCGACATC, for which the PBM binding z-score was 2.35.
As for TCGAGAAGGTTAGTCGGGGCATTCAGCCAACATA, the PBM binding z-score amounted to 1.33.
Same read-out and setting: next, AGAATGAGGTTATACGTAGATCAGGGAGGAAAGT: 1.57; ATATGTAGGTTATCGGGCCATTCAGTTTGCGCAT: 3.76.
For TATACAGGGTAAAAGGCCAGAGTACGAATGTCGA, the PBM binding z-score turned out to be 3.82.
As for CCTGCTAGGTAAATGGTCAGCTAAAGCAGCTCGC, the PBM binding z-score came out at 1.31.
Sequence TCTAATTGGTCAAAGGTCACACACTCGAAATGCG came in with a PBM binding z-score of 12.
TCATATAGGTTAATGCTAGGTGAAAGTCCGATCT showed a PBM binding z-score of 3.26.
TAGCCTAGGTCAGATCGGCCCAGTATACGCTATA came in with a PBM binding z-score of 0.142.
Still for that read-out and setting: next, CAAACTAGGTAACAGAGGTCAAAGTCCGTGCGTA: 5.74; CCTTACGGGTCACTGACAGGTTACAGCATTTGGA: 3.28; CCAGACAGGTGAAAAGTAACTCAGTCTGGTACGC: 1.43.
Same read-out and setting: next, ATCTCTAGGTAACCAAGATCAGTGAATGCCGAAC: 0.426.
CCTACTGAGCCAAAGGTCATTGATTCCAATGCTC came in with a PBM binding z-score of 9.2.
Sequence GCGACTGGGGCATCAGAAGGTTACCATAACTTAA yielded a PBM binding z-score of 0.461.
The sequence ATCTATAGGTAACCAAGTTCAGTGAATGCCGAAC displayed a PBM binding z-score of 0.641.
The sequence CCAGACAGGTGAGAAGGCAACTCAGCCTCGATTA came in with a PBM binding z-score of 0.329.
On to CCAGTCAGGTGAGAAGGTAACTCAGCCTCGATTA, for which the PBM binding z-score is 0.619.
Sequence TCGACTAGGTTAGTCGGGGCATTCAGCCAACATA gave a PBM binding z-score of 1.12.
CGTCCAAGTTCAACTAAGGTAACGTAAAGCACGC yielded a PBM binding z-score of 0.966.
In turn, AATACAGGGGCACTAGGCCAGAGTAGGTACGAAT had a PBM binding z-score of 1.26.
Consider CCTGCTAGGTCATGGACAGCTAATCTACAGTATG, for which the PBM binding z-score was found to be 1.75.
The same measure, in the same setting: next, GCTAGTTGGGCAGTAAAAGGTCACACACCGGTCG: 3.19; TCAGACGGGTGAAGGTAACTCAGGTACGCAGTCG: 2.17.
The sequence ATCTCTAGGTACGACTCAGTTCAGTGAAGAACGC gave a PBM binding z-score of -0.098.
As for GCGACTGGGGCATAGCAGGTTACCATAAGGTTGG, the PBM binding z-score worked out at 0.318.
Still for that read-out and setting: with CGTCAAAGTTCAACTAAGGTAACGTAAAGCACGC the figure was 4.08.
The sequence TCAGACAGGTGAACGTAACTCAGGTACGCAGTCG yielded a PBM binding z-score of 2.83.
